# Bioassay records deposited in PubChem BioAssay by National Center for Advancing Translational Sciences (NCATS).
# Hits are enriched below; roughly 2.8% of the tested compounds scored in any of these assays.
# HEK293 viab – counter-screen for SNCA expression inhibitors: cell viability; HEK-293-SNCA-luc viability, GF-AFC fluorescence, 24 h; Potency, µM (highest dose often 57.1 µM), without a hit: top-dose activity change, negative = cytotoxicity, actives largely listed as cytotoxic; 150,000 tested, 0.12% active;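 also: potency is read from the fitted curve at half-maximal effect; 0% = DMSO-treated cells and -100% = medium-only wells without cells; nearly all actives have a fitted effect of over 30% in size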
#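 HEK-293-SNCA-luc cells (1500/well) plated 24 h, then exposed 24 h to a dilution series; GF-AFC added 30 min at 37C, fluorescence 405/540 nm; normalised to medium-only and DMSO wells, Hill fit.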
# IP6K1 inhibitor – IP6K1 kinase inhibition. Q92551. IP6K1 kinase, ADP-Glo luminescence, 2 h; stronger effect = lower value. activity change, % (series mostly up to about 58 µM). 140,000 tested, 0.81% active. AID 1645851; in the data active = activity change below about -25%; also: % is scaled to controls: 0 for no effect and ±100 for the full control effect
#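 ADP-Glo luminescence measures ADP made by human IP6K1 during a 2 h RT reaction with ATP/IP6 (mix at 1.3 mM/130 uM); top library doses 57.5 and 19.1 uM final.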
# KDM5B inh – inhibitors of human KDM5B histone demethylase. AID 1347165. Potency, µM (series often up to 57.7 µM), usual class: inhibitors. Q9UGL1. 220,000 tested, 2.6% active. KDM5B demethylase, FDH-coupled NADH fluorescence (FDH is formaldehyde dehydrogenase); also: potency is read from the fitted curve at half-maximal effect; 0% is about no effect; nearly all actives have a fitted effect of over 70% in size
#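 Coupled FDH/NAD⁺ fluorescence readout. KDM5BΔAP 200 nM final; compound titration, 10 min RT preincubation; substrate mix 12.5 µM H3K4me3, 25 µM 2-OG, 50 µM Fe(II), 100 µM ascorbate, 0.25 mM NAD⁺, 0.25 U/mL FDH; ΔRFU over 30 min.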
# SNCA expr inh – inhibitors of alpha-synuclein (SNCA) gene expression. HEK-293 SNCA-luciferase knock-in, luminescence, 24 h. Potency, µM (doses to about 57.2 µM), for inactives: at the top dose activity change, negative = inhibition, usual class: inhibitors. 140,000 tested, 0.17% active;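 also: potency is read from the fitted curve at half-maximal effect; plate controls were DMSO cells for no effect and cell-free wells for full effect; nearly all actives have a fitted effect of over 45% in size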
# * = called active by the depositor; i = inactive; ? = inconclusive; . = no result given; ! = not confirmed by another sample; [ ] = dose if it differs, or a comment. Unless noted, calls follow the shape of the dose curve; as a rule, active = well fitted curve in the direction sought with a large enough effect; inconclusive = small, poorly fitted or top-dose-only effect, or another doubt; inactive = no such curve, though single readings can be large; an effect the other way counts as inactive or inconclusive.
SMILES,HEK293 viab,IP6K1 inhibitor,KDM5B inh,SNCA expr inh
CNc1ncncc1-c1nc(-c2ccccc2)no1,-3.1%,-5.7,28.2µM*,51.3%
CCN(C(=O)CCC(=O)N1CCc2nc3cc(-c4ccc(OC)cc4)[nH]n3c(=O)c2C1)c1ccccc1,-0.6%,0.0,7.08µM*,?
COc1ccc(-c2cc3nc4c(c(=O)n3[nH]2)CN(C(=O)c2ccncc2)CC4)cc1,-12.2%,0.0,i,?
CCc1noc(-c2cccn3c(CNC(=O)c4ccccc4C)nnc23)n1,-8.4%,3.7,28.2µM*,-18.1%
O=C(Nc1nc2ccccc2s1)c1ccc2c(c1)OCCN(CCC(F)(F)F)C2,-19.6%[87.6 µM],-11.5,31.6µM*,60.0%[87.6 µM]
O=C1NC2(CCCN([S+](=O)([O-])c3ccsc3)C2)COc2ccccc21 (configuration not stated),-15.6%,17.0,31.6µM*,-11.6%
CCCCCC(=O)Nc1ncc2c(n1)CC(c1cccs1)CC2=O (configuration not stated),.,.,i,.
CN1CCN(c2ccnc(-c3ccc(N(C)C)cc3)n2)CC1,-5.3%,.,.,16.5%
O=C1NCCCC[C@@H]1Nc1ccc(-c2nc(COc3ccccc3)no2)cn1,2.5%,2.5,28.2µM*,16.4%
COCC1CN(C2CCC2)CC12CCN(C(=O)COc1ccccc1)CC2 (configuration not stated),-8.0%,8.3,?,3.1%
CNC(=O)N1CCC(C2CCN(Cc3ccc(Br)o3)C2)CC1 (configuration not stated),-0.9%[12.5 µM],17.3,i,48.2%
CCCc1noc(-c2ccn3c(CNC(=O)Cc4cccc(F)c4)nnc3c2)n1,11.0%,11.3,7.08µM*,-0.2%
COc1cccc(NC(=O)CCC2CCN(S(=O)(=O)c3ccccc3)CC2)c1,3.5%,22.8,28.2µM*,12.1%
COc1ccc(CNC(=O)N[C@@H]2CN(c3ncccn3)C[C@H]2CN(C)C)cc1,15.7%,5.3,28.2µM*,-0.6%
CCN1CCC2(CCC1=O)CN(Cc1noc(CC(C)C)n1)CCN2C (configuration not stated),6.7%,-4.6,i,-14.2%
COc1ccc(NC(=O)Cc2c[nH]c3ncc(-c4ccccc4C)cc23)cc1,-15.5%[87.6 µM],-21.3,?,?
Cc1nc2ccc(S(=O)(=O)NC(CC(C)C)C(=O)N3CCN(c4ccc(F)cc4)CC3)cc2s1 (configuration not stated),-0.1%,-9.9,?,4.5%
Cc1cccc(OCC(=O)Nc2ccccc2C(=O)OCc2cc(=O)n3nc(C4CC4)sc3n2)c1,13.5%,7.3,i,24.4%
COc1ccccc1CNC(=O)c1ccc(Cn2ccn3nc4c(c3c2=O)CCCC4)cc1,-22.4%,-3.0,?,?
O=C(O)CCNS(=O)(=O)c1ccc(C(=O)/C=C/c2ccc(C(=O)O)cc2)cc1,.,.,i,.
CCOc1cccc(NC(=O)C2CC(=O)N(C)C(=Nc3ccc(OC)cc3)S2)c1 (configuration not stated),1.4%,17.9,i,-0.3%
CN(C)C[C@@H]1CN(c2ccccn2)C[C@H]1NC(=O)c1ccc2c(c1)OCO2,-13.1%,12.8,28.2µM*,10.0%
COc1ccc(C2(C(=O)NCc3ccsc3)CCOCC2)cc1,1.5%,-10.5,i,4.2%
Cc1oc(-c2cccc(Br)c2)nc1Cn1c(=O)cc(-c2ccccc2)c2c(C)nn(C)c21,-1.2%,-4.5,i,-4.2%
CN(C)c1cccc(NC(=O)c2ccc3c(c2)NC(C)(COc2ccccc2)CO3)c1 (configuration not stated),-9.3%[87.6 µM],-7.0,31.6µM*,?
SMILES,HEK293 viab,IP6K1 inhibitor,KDM5B inh,SNCA expr inh
COc1ccc(NC(=O)N2CCc3c(C(=O)Nc4ccc5c(c4)OCO5)cccc32)cc1,17.9%,-5.8,22.4µM*,7.94µM*
COCCn1cnc2ccc(-c3cccc(O)c3)nc2c1=O,1.3%[87.6 µM],-1.0,i,?
O=C(Nc1cccc(F)c1)N1Cc2[nH]cnc2C[C@H]1c1nc(-c2ccc(Cl)cc2)no1,?,12.5,i,-8.9%
CC(C)NC(=O)C1CCCN(c2nc3ncccc3o2)C1 (configuration not stated),15.0%[87.6 µM],-2.4,20µM*,40.5%[87.6 µM]
O=C(NCc1ccnc2[nH]ccc12)c1cncc(Br)c1,12.0%[87.6 µM],1.3,i,25.8%[87.6 µM]
COc1cccc(C(=O)N2CCN(C)C3(CCNC(=O)CC3)C2)c1C (configuration not stated),-0.9%,11.1,i,12.4%
COc1ccc(NC(=O)CCc2ccnc(N3CCCC3)c2)c(C)c1,-13.8%,-17.4,25.1µM*,7.9%
Cc1ccccc1C(=O)N1CC2(Cc3ccccc3N([S+](C)(=O)[O-])C2)C1,10.5%,-8.8,25.1µM*,-9.3%
Cn1ccc2ccc(C(=O)N3CCN(CCOc4ccccc4)CC3)cc21,10.4%,-4.2,28.2µM*,10.6%
